# Laboratory results: PubChem BioAssay AID588342 (National Center for Advancing Translational Sciences (NCATS), 2011)
# In all, about 360,000 compounds went through this assay and about 25,000 (6.9%) were called active. Inconclusive results (about 9%) are left out. The full list was thinned out, with actives kept by preference. Unmarked numbers belong to inactive results. Calls come from the whole dose curve; as a rule, active = well fitted inhibition curve with a large enough effect; inconclusive = small, poorly fitted or top-dose-only effect; inactive = flat fitted curve, though single readings scatter.
# Target: Luciferin 4-monooxygenase (Photinus pyralis) (UniProt P08659)
# Sequence (P08659 whole entry, looked up): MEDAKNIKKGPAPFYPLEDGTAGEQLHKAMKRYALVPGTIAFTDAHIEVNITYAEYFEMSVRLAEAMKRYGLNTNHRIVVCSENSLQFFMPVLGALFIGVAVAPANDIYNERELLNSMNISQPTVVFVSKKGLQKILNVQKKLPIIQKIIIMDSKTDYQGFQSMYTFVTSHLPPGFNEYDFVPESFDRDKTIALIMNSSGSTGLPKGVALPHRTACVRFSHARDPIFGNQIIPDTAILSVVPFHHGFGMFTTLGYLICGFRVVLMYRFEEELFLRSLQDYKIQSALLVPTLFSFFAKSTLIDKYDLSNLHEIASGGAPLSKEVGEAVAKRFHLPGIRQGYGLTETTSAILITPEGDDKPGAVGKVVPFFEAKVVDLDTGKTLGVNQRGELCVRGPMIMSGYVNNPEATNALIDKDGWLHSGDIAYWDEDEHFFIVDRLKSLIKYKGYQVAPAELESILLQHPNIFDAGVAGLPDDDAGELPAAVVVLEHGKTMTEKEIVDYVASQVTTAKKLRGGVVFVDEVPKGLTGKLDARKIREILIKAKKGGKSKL
# Assay: qHTS profiling assay for firefly luciferase inhibitor/activator using purifed enzyme and Km concentrations of substrates (counterscreen for miR-21 project); note: nearly all actives have a fitted effect of over 55% in size;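 for activity change, negative = inhibition: plate controls were vehicle for no effect and reference inhibitor for full effect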
# Details: purified FLuc, luminescence inhibition; series mostly up to 57.5 µM; activity change, negative = inhibition: at the top concentration
# How it was run: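 Biochemical qHTS of compounds, final roughly 60 µM downward over six points, against 10 nM purified firefly luciferase using Km concentrations of substrates (10 uM D-luciferin, 10 uM ATP) in Tris acetate pH 7.5 buffer; luminescence output.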
# Potency is the fitted concentration of half-maximal effect.
Compound,"activity change, negative = inhibition [%]",Potency
Cc1cc(-n2nc(C)cc2C)n2nc(C)c(-c3ccccc3)c2n1,5.57,
CC(NC(=O)c1ccco1)C(=O)Nc1nc(-c2ccccn2)cs1 (stereo not given),1.86,
COc1cc(C(=O)OCc2ccc([N+](=O)[O-])cc2)cc(OC)c1OC,2.68,
O=C(CCN1C(=O)c2ccccc2C1=O)C1=NN[C@@H]2C(=O)N(c3ccc(F)cc3)C(=O)[C@H]12,-0.377,
O=C(NCc1ccccc1Cl)c1csc2c1CCCCC2,-13.1,
C/C(=N\Nc1nc2ccccc2[nH]1)c1cccs1,,2.69 µM (active)
CC(=O)c1c(Nc2ccccc2)sc(C(=O)c2ccccc2)c1C,-3.32,
FC(F)Oc1ccc(NC(=S)NCc2ccco2)cc1Cl,-12.8,
COc1ccc(C(=O)OCC(=O)N2CC(=O)Nc3ccccc32)cc1Br,-0.738,
CN1CCN(S(=O)(=O)c2ccc(NC(=O)C3CCCO3)cc2)CC1 (stereo not given),4.41,
O=C(Cn1ccc(=O)[nH]c1=O)Nc1ccc(C(=O)O)c(O)c1,-4.38,
COc1ccc(C(=O)NC2=NCCS2)c(OC)c1,,6.01 µM (active)
CN(C)S(=O)(=O)N1CCC(Oc2cccc(C(=O)NCCCC3CCCC3)c2)CC1,,16.9 µM (active)
O=c1[nH]c(CCl)nc2cc(-c3ccc(Cl)cc3)sc12,,0.107 µM (active)
CCCCS(=O)(=O)c1oc(-c2cccs2)nc1S(=O)(=O)c1ccccc1,-0.854,
Cc1ccc(N2C(=O)CC(NCc3ccc4c(c3)OCO4)C2=O)cc1Cl (stereo not given),-13.1,
CCCCN(C(=O)C1CCC1)c1c(N)n(Cc2ccccc2)c(=O)[nH]c1=O,3.44,
CCNS(=O)(=O)c1ccc(NC(=O)CSc2nc(-c3ccco3)cc(C(F)(F)F)n2)cc1,2.67,
COc1ccc(CNC(=O)c2ccc(NC(=O)N3CC4CCCN4c4ccccc43)cc2)cc1 (stereo not given),-15.4,
Cc1c(O)c(C)c2c(c1O)C(=O)C[C@@H](c1ccccc1)O2,-0.7,
O=C(/C=C/c1ccc2c(c1)OCCO2)c1ccc(O)cc1,,1.35 µM (active)
O=C(COc1ccc(Cl)cc1)Nc1ccc2c(c1)OCO2,,19 µM (active)
Clc1ccc(COn2c(-c3ccc(Cl)cc3Cl)nc3ncccc32)cc1,-2.6,
COc1ccccc1OCCOc1ccc(/C=C2\C(=N)N3N=C(C)SC3=NC2=O)cc1,-12.2,
CCOc1ccc(CC(=O)NCCc2csc3nc(-c4ccccc4F)nn23)cc1,-11,
Cc1ccc(-c2cc(N)n(Cc3cccc(Cl)c3)n2)cc1,-7.16,
Cc1ccccc1CSc1nnc(CCCCCNC(=O)OC(C)(C)C)o1,-18,

Compound,"activity change, negative = inhibition [%]",Potency
COc1ccc(-c2onc(C)c2C)cc1S(=O)(=O)NCC1CCN(Cc2cccc(F)c2)CC1,3.47,
CSCCC(NC(=O)c1ccc(Cl)cc1Cl)C(=O)NNC(=O)c1csc(N2CCOCC2)n1 (stereo not given),,23.9 µM (active)
CCCNS(=O)(=O)c1ccc(CCC(=O)NCc2cccnc2)cc1,-1.83,
COc1ccccc1N1CCN(c2ncnc3onc(-c4cccc(Cl)c4)c23)CC1,-4.9,
CCOC(=O)c1cc2c(=O)n3ccccc3nc2n(CCCOC)c1=NC(=O)C(C)(C)Oc1ccc(Cl)cc1,2.07,
Cc1ccc2nc(-c3cccc(Br)c3)cc(C(=O)Nn3cnnc3)c2c1,,0.536 µM (active)
O=C(Nc1ccc2c(c1)CCC2)c1cccc(S(=O)(=O)N2CCN(c3ccc(F)cc3)CC2)c1,8.68,
O=C(Nc1nnc(CCc2ccccc2)s1)C1CCCO1 (stereo not given),-2.69,
C/C(=N\NS(=O)(=O)c1ccc(Br)cc1)c1cccs1,-1.87,
COc1ccc(S(=O)(=O)Nc2ccccc2C(=O)N2CCCC2)cc1C,-1.28,
COc1ccc(Cl)cc1NC(=O)CCC(=O)c1ccc(C)cc1,2.33,
CN(CC(=O)NCCN1CCOCC1)S(=O)(=O)c1ccc(F)cc1,2.29,
COc1ccccc1C(=O)Nc1ccc(OCc2nnc3c4ccccc4c(C)nn23)cc1,,4.26 µM (active)
Cc1nn(C)c2c1c(C(F)(F)F)cc(=O)n2C(C)C(=O)NCc1ccc(Cl)cc1 (stereo not given),-6.42,
Cc1cc2c(cc1C)C(c1cccc(OC(C)C)c1)CC(=O)N2 (stereo not given),3.13,
CNC(=O)C(NC(=O)c1ccccc1)=C(C)C,-0.136,
CCc1nn(CC(=O)Nc2cccc(C)c2C)c(=O)c2cc3sccc3n12,-8.3,
CCOc1ccc(-c2nonc2NC(=O)c2oc3ccc(C)cc3c2C)cc1OCC,-10.5,
O=C(c1ccc(Cl)nc1)N1CCN(S(=O)(=O)c2ccc3c(c2)OCCO3)CC1,-2.36,
Cc1cc(-c2nc(C)c(-c3nnc(SCC(=O)Nc4ccccc4)n3C)s2)no1,-1.89,
Cc1ccc(F)cc1NC(=O)c1ccc2c(c1)OCO2,-3.24,
CCCCC(=O)Nc1ccc(C(=O)Nc2cc(C(F)(F)F)ccc2Cl)cc1,-0.15,
O=C(c1ccccc1)N1CCC(CC2CC(c3ccc(Cl)cc3)=NO2)(C(=O)NCC2CCCCC2)CC1 (stereo not given),-0.0551,
O=C(NC1CCCCC1)c1ccc2c(c1)N(Cc1ccc(Cl)cc1)C(=O)c1ccccc1S2=O (stereo not given),3.17,
CN(c1ccc(C(=O)NCCC2=CCCCC2)cc1)S(C)(=O)=O,,9.53 µM (active)
CS(=O)(=O)N(CC(=O)N1CCOCC1)c1ccc2c3c(cccc13)CC2,3.63,
O=S(=O)(Nc1cccc(-c2ccc(N3CCOCC3)nn2)c1)c1ccc(Cl)c(Cl)c1,,5.36 µM (active)

Compound,"activity change, negative = inhibition [%]",Potency
CCOc1ccc(Nc2c(S(=O)(=O)c3ccccc3)cnc3ccccc23)cc1,-10.5,
Cc1cc(N(C)C)cc(C)[n+]1[O-],,inactive
CN1C(=O)/C(=C/c2ccc(C(=O)NC3CCCC3)cc2)Oc2ccccc21,-12.8,
CCCCC(=O)NCc1ccc(F)cc1,0.712,
CC(C)(C)NC(=O)CSc1nnc(NC(=O)CCc2ccccc2)s1,-2.69,
CSCc1ccc(C(=O)Nc2cc(C)cc(C)c2)cc1,,2.13 µM (active)
Cc1c(CC(=O)NCCCCCC(=O)O)c(=O)oc2cc3occ(-c4ccccc4)c3cc12,,19 µM (active)
COC(=O)CNC(=O)c1cc(-c2ccncc2)nc2ccccc12,-2.72,
COc1ccccc1/C=N/N1CCN(Cc2ccccc2Cl)CC1,-1.85,
Cc1ccc(CNC(=O)CCC(=O)N2Cc3ccccc3Oc3ncccc32)cc1,-8.22,
CCC(C(=O)Nc1cc(OC)ccc1OC)n1c(=O)c(C(F)(F)F)nc2ccccc21 (stereo not given),,inactive
COc1ccc(Cn2ccnc2SCC(=O)NCc2ccco2)cc1,0.425,
Cc1ccc(S(=O)(=O)CC(=O)Nc2nnc(C)s2)cc1,0.491,
Cc1ccccc1C(=O)Nc1sc2c(c1C(=O)N1CCC(C)CC1)CCCC2,-1.02,
Cc1ccccc1C1=N/C(=C/c2cccnc2)C(=O)O1,,8.49 µM (active)
Cc1[nH]n(C)c(=O)c1C(=O)c1c(-c2c(Cl)cccc2Cl)noc1C,0.456,
Clc1ccc(N/N=C/c2cccs2)nn1,-5.8,
COc1ccc(-n2cnnc2SCC(=O)Nc2cccc(S(N)(=O)=O)c2)cc1,1.34,
Cc1ccc(-c2nc(CS(=O)(=O)CC(=O)NCc3ccccc3Cl)c(C)o2)cc1,2.41,
O=C(NC(=O)N1CCOCC1)c1ccccc1,-2.28,
COc1ccc(CC2c3cc(OC)c(OC)cc3CC[N+]2(C)CCC(=O)OCCCCCOC(=O)CC[N+]2(C)CCc3cc(OC)c(OC)cc3C2Cc2ccc(OC)c(OC)c2)cc1OC (stereo not given),1.46,
CCOc1ccc(/C=N/NC(=O)C(C)Sc2ccccn2)cc1OCC (stereo not given),-1.41,
COc1ccccc1C(=O)Oc1ccc(N2C(=O)CCC2=O)cc1,-18.3,
Cc1ccc(C)c(N2CCN(C(=O)Cn3ncc4c(=O)oc5ccc(C)cc5c43)CC2)c1,2.16,
Cc1nc(N2CCOCC2)c2c(C(=O)NCc3cccc(Cl)c3)c(C)oc2n1,-2.72,
O=C(Nc1cccnc1)c1cccc(S(=O)(=O)N2CCCC2)c1,-2.12,
Cc1nn(C(=O)c2ccoc2C)c(N)c1-c1ccccc1,,10.7 µM (active)

Compound,"activity change, negative = inhibition [%]",Potency
CN(C)c1ccc(/C=N/NC(=O)c2ccc(Cn3cc(Br)cn3)o2)cc1,,9.53 µM (active)
COCCN(C(=O)CC1CCCCC1)c1c(N)n(CC(C)C)c(=O)[nH]c1=O,0.775,
O=[N+]([O-])c1ccc(S(=O)(=O)Nc2cccc(-c3ccc(N4CCCC4)nn3)c2)cc1,,12 µM (active)
COC(=O)c1ccc(NC(=O)CCc2c(C)nc3c(c(C)nn3-c3ccc(C)cc3)c2C)cc1,-4.68,
CC(C)(C)c1ccc(/C=C2\Oc3c(ccc(O)c3CN3CCN(CCO)CC3)C2=O)cc1,-7.13,
COc1ccccc1N1CCN(C(=O)C(=O)N/N=C/c2ccccc2F)CC1,4.07,
Cc1c(C(=O)Nc2cccc(Cl)c2)oc2ccc(S(=O)(=O)N3CCOCC3)cc12,2.19,
Cc1ccc(Nc2nc(-c3sc(NC(=O)c4ccccc4)nc3C)cs2)cc1,,12 µM (active)
CNC(=S)N/N=C/c1cn(Cc2ccc(C)cc2)c2ccccc12,-5.46,
Cc1cc(NC(=O)c2ccc(-c3ccc(Cl)cc3)o2)cc(-c2nc3ncccc3o2)c1O,3.37,
COC(=O)c1cc(=O)n(-c2c(Cl)cc(C(F)(F)F)cc2Cl)[nH]1,-0.736,
O=C(O)COc1ccc(-c2nccc(-c3cccs3)n2)cc1,,1.51 µM (active)
CCc1cc2c(cc(C(=O)OC)n2Cc2nc(-c3ccc(C)cc3)oc2C)s1,4.94,
CC(C)Cc1nnc(NC(=O)CCc2ccccc2)s1,-15.7,
Cc1nnc(C)n1/N=C/c1ccc(C(C)C)cc1,-14.6,
CC1=C(C(=O)Nc2ccccc2)C(c2ccc(C)cc2)n2nc(SCc3ccccc3C)nc2N1 (stereo not given),-0.97,
COCCNC(=O)c1ccc2c(c1)N(Cc1cccc(Cl)c1)C(=O)c1ccccc1S2(=O)=O,2.89,
CCOc1ccc(N2CC(c3nc4ccccc4n3CCOc3ccc(OC)cc3)CC2=O)cc1 (stereo not given),-3.28,
COC(=O)c1ccc(Cn2c(SCC(=O)N(C)c3ccccc3)nc3ccccc32)cc1,-16.2,
Cc1ccc(C)c(-n2cc(CN3CCN(C(=O)c4ncn[nH]4)CC3)c(-c3ccccc3)n2)c1,-4.47,
CS(=O)(=O)c1ccc2nc(NC(=O)C3C4C=CC(C4)C3C(=O)O)sc2c1 (stereo not given),-2.44,
COc1cccc2cc(-c3nc(Cl)c4c5c(sc4n3)CC(C)CC5)c(=O)oc12 (stereo not given),-13.3,
CCN(CC(=O)NCCc1ccccc1)S(=O)(=O)c1ccc(C)cc1,0.229,
Cc1ccc(NC(=O)c2cc(-c3ccccc3O)n[nH]2)cc1C,-1.11,
